Compound activity deposited in PubChem BioAssay by National Center for Advancing Translational Sciences (NCATS).
Compounds with a hit are over-represented: about 12% of the library has one in this group of screens.
HP1b chromo inh = HTS for Inhibitors of HP1-beta Chromodomain Interactions with Methylated Histone Tails. Chromobox protein homolog 1 (Homo sapiens), P83916. actives 0.56% (n = 390,000). Potency, µM (top dose mostly 114 µM), inactives show at the highest dose activity change, negative = inhibition, actives largely listed as inhibitors. AlphaScreen HP1-beta / biotin-H3K9me3 peptide binding; further: nearly all actives have a fitted effect of over 70% in size
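HP1-beta protein (50 nM final) preincubated 30 min at room temperature with biotinylated H3(1-18)K9me3 peptide (50 nM) in PBS pH 7.4, 0.01% Tween-20, then compound added for 30 min. AlphaScreen streptavidin donor/nickel chelate acceptor beads (10 ug/mL final), 30 min dark, luminescence read.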
JMJD2A Tudor inh = qHTS Assay for Inhibitors of JMJD2A-Tudor Domain; Lysine-specific demethylase 4A (Homo sapiens), O75164; AlphaScreen JMJD2A-Tudor / H3K4me3 peptide binding; Potency, µM (top dose mostly 114 µM), without a hit: at the top dose activity change, negative = inhibition, usual class: inhibitors; actives 4.4% (n = 390,000); AID 504339, 2011; further: on the % scale 0 is the no-effect control and ±100 the full control effect; nearly all actives have a fitted effect of over 50% in size
BAZ2B block = qHTS Assay for Inhibitors of BAZ2B. AlphaScreen BAZ2B-H3K14Ac peptide displacement. Potency, µM (titrated, usually from 114 µM), for inactives: at the top dose activity change, negative = inhibition, actives largely listed as inhibitors. AID 504333, 2011. actives 4.4% (n = 360,000); further: on the % scale 0 is the no-effect control and ±100 the full control effect; nearly all actives have a fitted effect of over 60% in size
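BAZ2B 50 nM plus b-H3(5-23)K14Ac 50 nM, PBS pH 7.4/0.01% Tween-20, 30 min RT; compound added (max 110 uM), 30 min RT; streptavidin donor/Ni-chelate acceptor beads 10 ug/mL final, 20 min dark; AlphaScreen read.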
G9a inh = qHTS Assay for Inhibitors of Histone Lysine Methyltransferase G9a; Histone-lysine N-methyltransferase EHMT2 (Homo sapiens), Q96KQ7; G9a H3K9 monomethylation, AlphaScreen, 2 h; Potency, µM (doses to about 102 µM), without a hit: top-dose activity, negative = inhibition, usual class: inhibitors; actives 8.8% (n = 350,000); further: on the % scale 0 is the no-effect control and ±100 the full control effect; nearly all actives have a fitted effect of over 75% in size
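Compounds were preincubated with 20 nM G9a for 15 min, after which biotinylated H3K9 peptide (500 nM) and SAM (20 uM) started a 2 h room-temperature reaction. Monomethylated product was quantified by antibody-based AlphaScreen chemiluminescence.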
Sfp inh = qHTS Assay for Inhibitors of Bacillus subtilis Sfp phosphopantetheinyl transferase (PPTase) | 4'-phosphopantetheinyl transferase ffp (Bacillus subtilis), Q9F4F7 | Biochemical Sfp PPTase activity, qHTS | Potency, µM, for inactives: largest response in the series, negative = inhibition, most hits filed as inhibitors | actives 3.5% (n = 310,000) | AID 1490, 2009;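 further: the enzyme is Sfp with the accession as filed and its product quenches rhodamine fluorescence; 0% = enzyme reaction without inhibitor and -100% = no enzyme wells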
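Step 1, compound plus 15 nM Sfp-PPTase, 15 min, room temperature. Step 2, add rhodamine-CoA (5 uM) and BHQ-2-YbbR (12.5 uM). Step 3, read 525/598 nm fluorescence at 0 and 30 min.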
PLK1 PBD block = qHTS for Inhibitors of PLK1-PDB (polo-like kinase 1 - polo-box domain): Primary Screen. Serine/threonine-protein kinase PLK1 (Homo sapiens), P53350. Plk1 PBD binding of FITC phosphopeptide, fluorescence polarization. Potency, µM, for inactives: max response, negative = inhibition, usual class: inhibitors. actives 2.8% (n = 360,000). AID 720504, 2013; further: series mostly up to about 57 µM; on the % scale 0 is the no-effect control and ±100 the full control effect; nearly all actives have a fitted effect of over 65% in size
The depositor's hits bear a star; ? = inconclusive; . = not tested or not shown; ! = not confirmed by another sample; [ ] = remark or other dose. The call rests on the fitted dose curve; in most records, active means well fitted curve in the direction sought with a large enough effect; inconclusive means small, poorly fitted or top-dose-only effect, or another doubt; inactive means no such curve, though single readings can be large; an effect the other way counts as inactive or inconclusive. Potency means the concentration at half of the fitted maximal effect.

SMILES	HP1b chromo inh	JMJD2A Tudor inh	BAZ2B block	G9a inh	Sfp inh	PLK1 PBD block
CC(=O)Nc1ccc(NC(=O)c2ccccc2-n2cnnn2)cc1	19%	16%	1%	?	.	4%
Cc1nc(SCC(=O)O)c2oc3ccccc3c2n1	22%	-23%	5%	56µM*	13%	-11%
CCCNC(=O)OC[C@@H]1O[C@H](CCO/N=C\c2ccc(C(=O)N3[C@H](c4ccc(C)cc4)[C@@H](C)CC[C@H]3C(=O)OC)cc2)C=C[C@@H]1Oc1ccc(OC)cc1	.	.	.	.	7%	.
Cc1ccc2nc(NC(=S)NC(=O)c3cccs3)sc2c1	-5%	?	-5%	20%	13%	-12%
COc1ncc2nc(-c3cn(C)c4ccccc34)c(=O)n(C[C@H]3CCCO3)c2n1	.	.	.	18%[0.501 µM]	20%	.
Cc1cc(NC(=O)CSc2ncnc3sc4c(c23)CCC(C)C4)no1 (stereo not given)	.	.	-3%	8%[12.7 µM]	25%	.
CC(Oc1ccccc1)C(=O)Nc1nnc(S(=O)(=O)N2CCCCCC2)s1 (stereo not given)	47%	8.9µM*!	1.8µM*!	2.8µM*!	33%	-11%
Cc1cc(C)c2oc(-c3ccc(C)c(NC(=S)NC(=O)c4cccs4)c3)nc2c1	30%	-20%	-29%	5%[12.7 µM]	-10%	-7%
COC(=O)c1ccc(N2CCCCC2)c(N)c1	26%	-13%	-15%	.	9%	-5%
CCCCNC1=CC(=O)C(=O)c2ccccc21	0%	-20%	-37%	-1%	12%	-17%
COc1ccccc1NCCC(=O)OCC(=O)NC1CCCCC1	14%	-8%	-29%	3.5µM*	8%	3%
O=C(O)c1ccccc1-c1ccc(/C=c2\sc3nc4cc(Br)cnc4n3c2=O)o1	6.3µM*	3.2µM*	40µM*	?	35µM*	?
Cc1nc(S/C(=C\c2ccc(-c3ccc(C(=O)O)c(Cl)c3)o2)C(=O)O)n[nH]1	20µM*	25µM*	14µM*	4µM*	6.3µM*	?
CSc1ccc(S(=O)(=O)Nc2ccc(S(=O)(=O)Nc3ccc(C)cc3)cc2)cc1	0%	?	-31%	-33%[59 µM]	15%	-9%
Cc1ccc(NC(=O)CN(C)CC(=O)Nc2ccc(N3CCOCC3)cc2)cc1F	?	7.9µM*	18µM*	-143%[59 µM]	2%	5%
Cc1ccc(CN2CCN(/N=C/c3ccc(C)s3)CC2)cc1	?	?	40µM*	-18%[59 µM]	-12%	9%
O=C(CN1CCN(c2ccc(F)cc2)CC1)N(C1CCCC1)C1CCS(=O)(=O)C1 (stereo not given)	12%	-13%	6%	-7%[2.33 µM]	.	-7%
CNC(=O)c1c(NC(=O)CCS(=O)(=O)c2ccc(C)cc2)sc2c1CCN(C(=O)OC)C2	15%	-9%	-4%	50µM*	.	?
CCCc1nn2c(=O)cc(COC(=O)c3cccs3)nc2s1	-2%	-12%	-28%	20%[59 µM]	.	.
COc1ccc(NC(=S)Nc2ccccc2C(F)(F)F)cc1	37%	-3%	-25%	-32%	-19%	-3%
COc1cc(C(C(=O)NCC2CCCO2)N(C(=O)Cn2nnc3ccccc32)c2ccc(OC)c(OC)c2)ccc1O (stereo not given)	28%	0%	2%	25%[59 µM]	15%	6%
C/C(=N\Nc1ncnc2sc(C)c(C)c12)c1ccccn1	9%[57 µM]	32µM*	7.1µM*	25µM*	12%	-17%
